# PubChem BioAssay AID488890 (Southern Research Specialized Biocontainment Screening …, 2010)
# The whole screen tested about 320,000 compounds, of which about 1,300 (0.41%) were called active. Roughly 3% stayed inconclusive and do not appear here. No rule for the calls is given here. These entries were drawn from the full list. Results with a measured potency or affinity are listed apart.
# Experiment: growth inhibition of non-replicating M. tuberculosis (AID 488890);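 also: plate controls were DMSO cells for no effect and high antibiotic wells for full effect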
# Details: Mycobacterium tuberculosis non-replicating, at 25 µM, stronger effect = higher value
row,SMILES,inhibition [%]
1,COCCNC(=O)C(c1ccc(O)cc1)N(Cc1cccs1)C(=O)CCC(=O)Nc1ccccn1 (stereo not drawn),7.81
2,CCn1c(SCc2ccc([N+](=O)[O-])cc2)nnc1C(C)NC(=O)c1ccccc1Br (stereo not drawn),-7.9
3,COc1ccc(CNC(=O)c2cc3c(C)nc4ccccc4c3o2)c(OC)c1,31.7
4,COC(=O)C1CC(c2ccc(Cl)cc2)=NO1 (stereo not drawn),10.9
5,O=C(OCC1CC(c2ccccc2)=NO1)c1ccc(Cl)cc1 (stereo not drawn),25.9
6,CC(NS(=O)(=O)c1ccc2c(c1)oc(=O)n2C)c1ccccc1 (stereo not drawn),-7.19
7,CC1Oc2ccccc2N(CC(=O)NC2CCCCC2)C1=O (stereo not drawn),-12.6
8,COc1ccc(S(=O)(=O)N=Nc2c(O)[nH]c3ccccc23)cc1,2.14
9,O=C(Nc1cccc(Br)c1)c1ccc(OC2CSC2)cc1,79.7
10,O=C(NCCNC(=O)c1cccc(O)c1)c1cccc(O)c1,-13.5
11,CCOC(=O)c1cc2c(C)[nH]c(C)c2cc(C(=O)OCC)c1=O,-5.61
12,CC(Oc1ccc(Cl)cc1Cl)C(=O)Nc1ccc(O)cc1 (stereo not drawn),-1.96
13,CC(=O)Nc1ccc(NC(=O)C(C)Oc2ccc(Cl)cc2Cl)cc1 (stereo not drawn),4.67
14,CC(=O)c1cnc(Nc2nc(C)c3cc(C)c(C)cc3n2)nc1C,16.2
15,O=c1oc2ccccc2cc1-c1nc(-c2ccccc2)no1,-0.8
16,COc1ccc(-c2cc3ccccc3oc2=O)cc1,24.3
17,COc1ccc(-c2nc3c(c(SCC(=O)N4CCOCC4)n2)COC(C)(C)C3)cc1,-3.27
18,CC1CCCCC1NC(=O)CN1C(=O)NC(C)(c2ccc(OC(F)F)cc2)C1=O (stereo not drawn),-1.28
19,CCCn1nnnc1NCc1ccc(Cl)cc1Cl,1.4
20,Cc1nnc(NC(=O)c2ccc3ccccc3c2)s1,9.74
21,CCCn1nnc(NC(=O)c2ccc3ccccc3c2)n1,-1.15
22,CCCCC(=O)Nc1nnnn1CCC,12.9
23,CCCn1nnnc1NC(=O)COc1ccc(Cl)c(C)c1,74.2
24,CCn1nnnc1NC(=O)c1ccc2ccccc2c1,-1.96
25,CCCn1nnnc1NC(=O)c1cc(Br)ccc1OC,66.1

row,SMILES,inhibition [%]
1,Cc1ccccc1NC(=O)c1ccc2ccccc2c1,40.9
2,CC(Oc1ccccc1)C(=O)OCC(=O)Nc1ccc2c(c1)OCO2 (stereo not drawn),23.9
3,CCOC(=O)c1sc2nc(C)nc(N3CCN(S(=O)(=O)c4ccccc4)CC3)c2c1C,34.9
4,CCOC(=O)c1c(-c2ccccc2Cl)cn2ccccc12,3.48
5,CCCCn1c(=O)[nH]c(=O)c2c1nc(-c1ccc(C(F)(F)F)cc1)n2C,2.06
6,C=CCn1c(CCC)nc2ccccc21,59.2
7,Cc1ccc(CNC(=O)COC(=O)CSc2ccc(Br)cc2C)cc1,71.4
8,CN(CC(=O)Nc1cccc(F)c1)C(=O)c1ccccc1OCC(=O)Nc1cccc(C(F)(F)F)c1,1.32
9,CCc1cc2cc(C)ccc2nc1SCC(=O)NNC(=O)c1ccco1,-31.6
10,O=C(O)c1cccc(S(=O)(=O)N2CCC(n3nnc4cc(C(F)(F)F)ccc43)CC2)c1,3.59
11,CC(=O)c1cccc(NC(=O)N(c2ccccc2)c2ccccc2)c1,4.45
12,Cc1ccc(S(=O)(=O)NCCc2nnc3ccc(SCC(=O)Nc4nc(C)cs4)nn23)cc1,-6.91
13,CC1=CC(C)(C)Nc2ccc(OC(=O)CCN3C(=O)c4ccccc4C3=O)cc21,19
14,CC1=CC(C)(C)Nc2ccc(OC(=O)CN3C(=O)c4cccc5cccc(c45)C3=O)cc21,78.9
15,COc1ccc([C@H]2CC(=O)C=C(c3cccc(OC(F)(F)F)c3)C2)cc1,24.7
16,NC(=O)Nc1cc(Cl)ccc1Cl,-13.6
17,NC(=O)N/N=C1\CCS(=O)(=O)c2ccc(F)cc21,1.74
18,S=C(NC1CCCCCC1)NC1CCCC1,71.8
19,O=c1[nH]c(-c2ccncc2)nc2ccccc12,26.6
20,c1ccc(-c2nc3ccccc3[nH]2)nc1,20.2
21,O=C(COc1ccc(/C=N/NC(=O)C(=O)N2CCCCCC2)cc1)Nc1ccccc1Cl,74.1
22,Cc1ccc(C)c(S(=O)(=O)NCC(c2ccco2)N2CCc3ccccc3C2)c1 (stereo not drawn),10.8
23,CC(NC(=O)c1ccc(N(C)C)c([N+](=O)[O-])c1)c1ccc(-n2ccnc2)cc1 (stereo not drawn),8.22
24,COc1ccc(C(=O)NC(C)c2ccc(-n3ccnc3)cc2)cc1[N+](=O)[O-] (stereo not drawn),6.19
25,O=C(Nc1ccccc1C(F)(F)F)c1ccsc1,-9.54

row,SMILES,inhibition [%]
1,CN(Cc1cnn(C)c1)Cc1nc(COc2ccccc2)no1,12.5
2,COc1ccc(OC)c(NC(=O)CSC2=NN3CCCC(=O)N=C3S2)c1,-10.2
3,O=C(CNCc1ccco1)Nc1ccccc1-n1cccc1,5.71
4,O=C(NCC(c1ccco1)N1CCN(c2ccccc2)CC1)C(=O)NC1CCCCC1 (stereo not drawn),-8.96
5,Cc1cc2c(cc1C)N(C(=O)CSC1=NCCS1)C(C)(C)c1ssc(=S)c1-2,27.9
6,Cn1c(O)c(N=NC(=O)c2cc(-c3cccs3)nc3ccccc23)c2ccccc21,-7.82
7,O=C(COc1cc(O)c2c(=O)cc(-c3ccccc3)oc2c1)c1ccccc1,-7.87
8,CC(C)(C)OC(=O)COc1cc(O)c2c(=O)cc(-c3ccccc3)oc2c1,53.9
9,Cc1ccc(OCC(=O)OCC(=O)c2ccccc2)cc1C,20.6
10,O=C(COc1ccc2oc(-c3ccccc3)cc(=O)c2c1)Nc1ccccc1,52.2
11,CCOC(=O)c1cc(=O)c2ccc(OCC(=O)Nc3ccccc3)cc2o1,0.19
12,COc1ccc(C(=O)c2ccccc2)c(O)c1,26.2
13,NC(=O)c1ccc(NC(=O)CN2CCOCC2)cc1,-9.52
14,Oc1ccc(/C=N/NP(=S)(c2ccccc2)c2ccccc2)c(O)c1O,-2.4
15,COc1ccc(OC)c(/C=C/C(=O)OCC(=O)NCc2cccs2)c1,22.8
16,N#Cc1cnn2c(N)c(-c3ccc(Cl)cc3)cnc12,-16.2
17,CCn1c(CC(=O)Nc2ccc(C)cc2)nnc1SCC(=O)N1CCN(c2ccccc2)CC1,21
18,COC(=O)c1cc(/C=C/c2ccccc2)[nH]n1,15.2
19,Cc1cc(NC(=O)/C=C/c2ccccc2)no1,17.2
20,Cc1cccc(C)c1NC(=S)NCCCN1CCCC1=O,-28.2
21,CCOc1ccc(N(CC(=O)Nc2ccc(OC)cc2OC)S(=O)(=O)c2c(C)[nH]c(=O)[nH]c2=O)cc1,25.1
22,O=c1c2cnn(-c3ccccc3)c2nc(-c2cccs2)n1-c1ccc(Br)cc1,8.85
23,O=c1oc(-c2cccs2)nc2ccccc12,48.8
